Only some compounds are listed: those with a hit (about 6.9% of all), similar ones and a draw of the others.
VDR inh: blocks the human vitamin D receptor | P11473 | Potency, µM, for the others: max response, negative = inhibition, usual class: inhibitors | VDR-SRC2-3 peptide fluorescence polarization, 2 h | 400,000 compounds, 0.93% hits | AID 504847; note: % is set by controls: 0 for no effect and ±100 for the full control effect
Target sequence (P11473 whole entry, looked up): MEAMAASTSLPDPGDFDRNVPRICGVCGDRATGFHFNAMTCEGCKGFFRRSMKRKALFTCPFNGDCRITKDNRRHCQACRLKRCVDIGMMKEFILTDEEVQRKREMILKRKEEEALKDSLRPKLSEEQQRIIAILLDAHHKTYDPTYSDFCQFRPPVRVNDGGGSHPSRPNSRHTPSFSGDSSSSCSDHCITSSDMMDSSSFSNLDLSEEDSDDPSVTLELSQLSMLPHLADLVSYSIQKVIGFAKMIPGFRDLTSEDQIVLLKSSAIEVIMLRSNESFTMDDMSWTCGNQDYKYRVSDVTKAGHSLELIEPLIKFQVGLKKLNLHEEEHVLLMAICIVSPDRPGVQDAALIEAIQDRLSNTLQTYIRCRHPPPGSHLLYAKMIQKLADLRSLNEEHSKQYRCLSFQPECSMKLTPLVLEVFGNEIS
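Measured by FP: displacement of SRC2-3 coactivator peptide from VDR by library compounds, following a two-hour ambient incubation.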
JMJD2A Tudor inh: blocks the human JMJD2A Tudor domain | AID 504339 | AlphaScreen JMJD2A-Tudor / H3K4me3 peptide binding | Potency, µM (doses to about 114 µM), inactives show at the highest dose activity change, negative = inhibition, usual class: inhibitors | 390,000 compounds, 4.4% hits; note: % is set by controls: 0 for no effect and ±100 for the full control effect; nearly all actives have a fitted effect of over 50% in size
HP1b binding inh: inhibitors of HP1-beta chromodomain binding to methylated histone tails; 390,000 compounds, 0.56% hits; AID 540317; P83916; AlphaScreen HP1-beta / biotin-H3K9me3 peptide binding; Potency, µM (series often up to 114 µM), for the others: at the highest dose activity change, negative = inhibition, hits mostly inhibitors; note: nearly all actives have a fitted effect of over 70% in size
Target sequence (P83916 whole entry, looked up): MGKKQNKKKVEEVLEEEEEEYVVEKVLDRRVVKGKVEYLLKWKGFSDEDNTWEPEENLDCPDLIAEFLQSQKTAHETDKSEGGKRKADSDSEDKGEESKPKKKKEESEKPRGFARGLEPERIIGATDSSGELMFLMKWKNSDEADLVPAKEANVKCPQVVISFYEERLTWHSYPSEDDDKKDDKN
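Compound inhibition of the preformed complex between 50 nM HP1-beta and 50 nM biotinylated H3K9me3 peptide was read by AlphaScreen. Buffer was PBS pH 7.4 with 0.01% Tween-20. Incubations ran 30 min at room temperature, with 10 ug/mL donor/acceptor beads.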
BAZ2B block: blocks human BAZ2B; 360,000 compounds, 4.4% hits; Q9UIF8; AlphaScreen BAZ2B-H3K14Ac peptide displacement; Potency, µM (highest dose often 114 µM), for inactives: at the top dose activity change, negative = inhibition, usual class: inhibitors; note: % is set by controls: 0 for no effect and ±100 for the full control effect; nearly all actives have a fitted effect of over 60% in size
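In this displacement format the biotinylated H3(5-23) peptide acetylated at Lys14 serves as ligand at 50 nM, with BAZ2B at 50 nM in PBS pH 7.4 containing 0.01% Tween-20. Donor and acceptor beads are 10 ug/mL final.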
PLK1 PBD block: inhibitors of human PLK1 polo-box domain binding | P53350 | Plk1 PBD binding of FITC phosphopeptide, fluorescence polarization | Potency, µM, inactives show max response, negative = inhibition, most hits filed as inhibitors | 360,000 compounds, 2.8% hits | AID 720504; note: series mostly up to about 57 µM; % is set by controls: 0 for no effect and ±100 for the full control effect; nearly all actives have a fitted effect of over 65% in size
L3MBTL1 inh: blocks human L3MBTL1; Q9Y468; AlphaScreen L3MBTL1–H3K9me1 peptide binding; Potency, µM (doses to about 57.1 µM), inactives show at the top dose activity, negative = inhibition, usual class: inhibitors; 230,000 compounds, 0.66% hits; note: % is set by controls: 0 for no effect and ±100 for the full control effect; nearly all actives have a fitted effect of over 60% in size
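AlphaScreen proximity signal between nickel-chelate acceptor and streptavidin donor beads (final 10 ug/mL) reports binding of 50 nM L3MBTL1 to 75 nM biotin-H3 K9me1 peptide; complex incubated with compounds 30 min at room temperature; cefsulodin titration as control.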
Numbers without * were called inactive; ? = inconclusive; nt = not tested or not shown; [ ] = dose if it differs, or a comment. Calls come from the whole dose curve; as a rule, active = well fitted curve in the direction sought with a large enough effect; inconclusive = small, poorly fitted or top-dose-only effect, or another doubt; inactive = no such curve, though single readings can be large; an effect the other way counts as inactive or inconclusive. Potency is the fitted concentration of half-maximal effect.

SMILES	VDR inh	JMJD2A Tudor inh	HP1b binding inh	BAZ2B block	PLK1 PBD block	L3MBTL1 inh
COc1ccc(C2C(C#N)=C(N)Oc3cc(C)n(Cc4ccco4)c(=O)c32)cc1 (stereo unspecified)	?	-11%[57.1 µM]	24%	-4%	-28%	nt
O=C(NCc1ccccc1)C1CCN(C(=O)c2cnn(-c3ccccc3)c2-n2cccc2)CC1	3%	-15%	21%	-17%	nt	nt
COc1ccc(/C=C2/SC(=S)N(CC(=O)O)C2=O)cc1OCc1ccc(Cl)cc1	?	?	-19%	?	30µM*	-10%
CCOC(=O)c1ccc(NS(=O)(=O)c2ccc3[nH]c(=O)[nH]c3c2)cc1	-19%	-17%	-26%	0%	12µM*	-11%
COc1ccc2oc(=O)c(C(=O)Nc3ccccc3C)cc2c1	?	-15%	11%	50µM*	-25%	-1%[2.29 µM]
S=C(Nc1ccc(Cl)cc1)c1nc2ccccc2s1	-12%	?	?	?	-14%	-22%
Cc1ccc(C(=O)/C=C/c2ccccc2[N+](=O)[O-])cc1	?	?	?	?	27µM*	-23%
O=C(NCc1n[nH]c(=S)n1-c1ccc(Cl)c(Cl)c1)c1cccs1	-1%	-14%	19%	?	-24%	nt
CCOC(=O)c1c(N)c2cc([N+](=O)[O-])ccc2n1C	-17%	-29%	2%	0%	-20%	-1%
Nc1ccc2c(c1)Cc1cc(Cl)c(Cl)cc1-2	-2%	-31%	-13%	nt	4%	nt
Cc1ccc(C(=O)Cn2cnc3ccccc3c2=O)cc1	-9%	3%[11.4 µM]	-6%	0%	30µM*	2%
CCOc1cc(/C=C2\N=C(SC)SC2=O)cc([N+](=O)[O-])c1OC(C)=O	-8%	-11%[11.4 µM]	45µM*	18µM*	?	?
C/C(=N/NC(=O)c1ccc(Br)o1)c1cccc(NC(=O)c2ccc(C)o2)c1	?	50µM*	-10%	-36%	7.5µM*	-8%
COCCCNC(=O)CCSc1ccc(Cl)cc1	14%	-7%	20%	28%	-8%	3%
O=C(c1cc(Br)ccc1O)N1CCN(S(=O)(=O)Cc2ccccc2)CC1	-19%	-2%	23%	6%	5%	1%
COCc1cc(C)nc(SCC(=O)c2ccc(O)c(O)c2)c1C#N	3%	22µM*	1%	-38%	-28%	-4%
C/C(=N\O)C(=O)NCCCNCCCN(C)C	14%	-26%	30%	5%	-9%	nt
O=C(O)c1cc([N+](=O)[O-])cc2ccccc12	-5%	-26%	1%[57 µM]	nt	19µM*	nt
COc1ccccc1N1CCN(C(=O)c2ccc3c(c2)NC(=O)C(CSCc2ccccc2C)N3)CC1 (stereo unspecified)	nt	nt	nt	50µM*	nt	nt
COc1ccc(C(=O)N/N=C/c2c[nH]c3ccccc23)cc1	-28%	-7%	59%	-20%	-7%	-3%
CC(C)c1ccc(CC(=O)N2CCC2(C)C(=O)NCCC#N)cc1 (stereo unspecified)	nt	nt	nt	nt	1%	nt
Cc1ccc(NC(=O)c2ccc(NCCCN3CCC(C)CC3)c([N+](=O)[O-])c2)cc1F	-1%	79µM*	2%	-12%	-28%	nt
Cc1cc(O)c(N=Cc2cc3c(cc2[N+](=O)[O-])OCO3)cc1C	-6%	3.5µM*	-39%	nt	-6%	nt
CCc1nnc(NC(=O)c2ccc(Cl)c(S(=O)(=O)N3CCc4ccccc4C3)c2)s1	-13%	-6%	37%	11%	-9%	-2%
C=CCn1c(SCC(=O)c2ccc(O)c(O)c2)nnc1-c1cccc(OC)c1	-12%	?	14%	50µM*	-1%	?
SMILES	VDR inh	JMJD2A Tudor inh	HP1b binding inh	BAZ2B block	PLK1 PBD block	L3MBTL1 inh
COc1ccc(CC(=O)N2CCN(c3ccccc3F)CC2)cc1OC	-3%	0%	33%	-1%	5%	-2%
Cc1ccc(NN=C2c3ccccc3-c3ccccc32)cc1	-20%	56µM*	?	?	-9%	-4%
O=C(O)CSC1CC(=O)N(c2ccc(Cl)cc2)C1=O (stereo unspecified)	-5%	-29%	32%	-26%	-6%	3%
Nc1nc(N)c(S(=O)(=O)c2ccccc2)c(Nc2ccc(Br)cc2)n1	1%	-28%	7%	?	nt	nt
C=Cc1ccc(Cn2c(C)c(CNCCc3ccc(OCC)cc3)c(C(=O)O)c2C)cc1	10%	?	-18%	?	nt	nt
Cc1ccccc1NC(=O)c1ccc(F)c(S(=O)(=O)N(C)C2CCCCC2)c1	10%	-16%	25%	-3%	nt	nt
Cc1ccc(CN2CC(C(=O)NCCC3=CCCCC3)CC2=O)cc1 (stereo unspecified)	-8%	-8%	33%	-4%	-7%	-1%
COc1ccc(C(=O)C(=O)N2CCC(Cc3ccccc3)CC2)cc1OC	nt	nt	nt	nt	-7%	nt
CC1(C)CC(NS(=O)(=O)OCC(Cl)(Cl)Cl)c2cc(C#N)ccc2O1 (stereo unspecified)	?	32µM*	22%	0%	24µM*	8%
Cc1noc(C)c1-c1cncnc1N1CCN(C)CC1	32µM*	nt	nt	nt	nt	nt
Cc1ccc([N+](=O)[O-])cc1N=Nc1c(-c2ccc([N+](=O)[O-])cc2)[nH]n(C(N)=S)c1=O	-15%	?	-4%	32µM*	?	-9%
CN(C)c1ccc(C(CNS(=O)(=O)c2cccc([N+](=O)[O-])c2)N2CCOCC2)cc1 (stereo unspecified)	-9%	?	-5%	-36%	-2%	-1%
COc1ccccc1-n1c(C)cc(/C=C2/C(=N)N3C(=NC2=O)SN=C3S(C)(=O)=O)c1C	-19%	-36%	10%	nt	?	nt
CC1CCC(=C(C#N)c2nc(-c3cc4ccccc4oc3=O)cs2)CC1 (stereo unspecified)	-20%	-2%[57.1 µM]	49%	36%	27µM*	7%
C/C(=N\N(C)C)C1=C(O)c2ccccc2C1=O	0%	-14%	11%	5%	5%	3%
CCNc1ccc(C(=O)NN=C2CCCC2)cc1[N+](=O)[O-]	-14%	?	4%	?	-5%	?
Cc1ccccc1OCc1n[nH]c(=S)n1-c1cccc(Cl)c1	-7%	-25%	37%	-28%	-19%	-14%
O=C(c1ccccc1O)N(Cc1ccccc1)Cc1ccccc1	nt	-35%	nt	nt	nt	nt
CC(C)c1nc2sc3c(SCC(=O)NCc4ccco4)ncnc3c2c2c1CCC2	-10%	56µM*	-5%	56µM*	?	?
